Furin inhibitor – blocks human furin protease activity. P09958. purified furin, fluorogenic substrate cleavage. inhibition, % at 20 µM or 30 µM. 0.061% of 220,000 active; in the data active = inhibition above about 25%
Calpain2 inh – inhibitors of pig calpain II; purified calpain II, fluorogenic peptide substrate, 30 min; inhibition, % at 16 µM; 0.37% of 220,000 active; AID 1236;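 active = inhibition above about 50%, limit read from the data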
PGE2 EP2 inh – EP2 receptor (human) inhibition. P43116. C6 glioma cells expressing human EP2, cAMP TR-FRET; cells stimulated with saturating PGE2. inhibition, % at 25 µM. 0.52% of 260,000 active;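 active = percent inhibition above 40 after rounding to a whole number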;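 also: rat C6 glioma host cells with rolipram phosphodiesterase inhibitor present; the protocol text gives 20 µM as final concentration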
Target sequence (P43116 whole entry, looked up): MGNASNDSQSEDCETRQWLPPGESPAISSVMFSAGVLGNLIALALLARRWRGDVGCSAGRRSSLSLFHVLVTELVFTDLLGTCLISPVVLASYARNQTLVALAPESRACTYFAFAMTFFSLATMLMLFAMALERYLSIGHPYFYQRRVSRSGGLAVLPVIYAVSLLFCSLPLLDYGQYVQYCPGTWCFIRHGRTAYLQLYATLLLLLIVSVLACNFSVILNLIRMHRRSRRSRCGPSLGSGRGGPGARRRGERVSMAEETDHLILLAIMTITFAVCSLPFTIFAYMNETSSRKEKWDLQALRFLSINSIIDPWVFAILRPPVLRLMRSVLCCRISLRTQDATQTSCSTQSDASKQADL
HMGR II inh – inhibitors of class II HMG-CoA reductase from Enterococcus faecalis; 0.41% of 190,000 active; inhibition, % at 10 µM; purified E. faecalis HMGR, NADPH absorbance 340 nm kinetic;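 active = inhibition above a set limit, the median over all tested compounds plus 3 SD, cut at about 9.5% in these data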;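 also: enzyme runs in reverse so mevalonate oxidation gives rising NADPH absorbance; 0% = complete reaction with DMSO and 100% = background rate lacking mevalonate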
EP2 modulator – EP2 receptor (human) modulation; P43116; induction, % at 25 µM; EP2-expressing cells, cAMP HTRF FRET, PGE2 co-stimulation; AID 940; 0.83% of 260,000 active;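 active = compounds whose cAMP rise, as percent of the full-agonist control response, exceeds 60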;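 also: rat C6 glioma line stably carrying human EP2 under a CMV promoter; the protocol text gives 20 µM as final concentration; 100% = response of wells given 1 µM PGE2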
Starred values were filed as active, the others as inactive; i = inactive; nt = not tested or not shown. Shown are actives, neighbours in structure and some others; about 1.9% of the full set was active somewhere.

SMILES | Furin inhibitor | Calpain2 inh | PGE2 EP2 inh | HMGR II inh | EP2 modulator
O=C(C1c2ccccc2C(=O)N2CCc3ccccc3C12)N1CCN(Cc2ccccc2)CC1 (stereo not drawn) | -32.2 | 5.8 | 9.4 | 49.1* | 23.5
Nc1nc(Nc2ccccc2F)nc2ccccc12 | nt | nt | 10.1 | nt | -73.2
O=C(CCCCCCN1C(=O)c2ccccc2C1=O)N1CCC(c2ccccc2)C1 (stereo not drawn) | -10.0 | 52.9* | 16.1 | -3.1 | 8.2
O=C1c2ccccc2-c2c(NCCc3ccccc3)c(=O)[nH]c3cccc1c23 | nt | nt | 10.3 | nt | 65.8*
Ic1ccc2c(c1)N(c1ccccc1)c1cc(Nc3ccc4nc5ccc(I)cc5[n+](-c5ccccc5)c4c3)ccc1N2 | nt | nt | 44.4* | nt | -0.5
O=C(Nc1ccc2ccccc2c1)C(=O)C1C(=O)Nc2ccccc21 (stereo not drawn) | -4.6 | 51.5* | 14.0 | nt | -15.3
Nc1nc(/C=C/c2ccc(F)cc2)nc(-c2ccccc2O)n1 | 4.0 | 3.3 | 9.1 | -0.8 | -25.7
CC1=NOC(=O)/C1=C\c1ccc(-c2cc(Cl)ccc2Cl)o1 | -21.7 | 7.5 | 60.5* | 0.5 | -14.6
COCCCN1C(=O)C(O)=C(C(=O)c2ccc(C)o2)C1c1ccc(O)c(OC)c1 (stereo not drawn) | nt | nt | 5.6 | nt | -5.5
CC1=NOC(=O)/C1=C\c1ccc(-c2ccc(Br)cc2)o1 | -8.7 | -28.9 | 76.5* | 0.8 | -69.0
COc1ccc2cc(CN(Cc3ccc4c(c3)OCO4)S(=O)(=O)c3ccccc3F)c(=O)[nH]c2c1 | nt | nt | 14.0 | nt | -52.0
CCOC(=O)c1cccc(NC(=O)/C=C/c2cccc([N+](=O)[O-])c2)c1 | -13.8 | -4.6 | 4.0 | -0.6 | 13.0
O=C1CC(=O)N(Cc2ccco2)C(=O)N1 | -23.4 | 11.7 | nt | -7.7 | 23.7
Cc1ccc(-c2ccc(C3C(C#N)=C(N)Oc4n[nH]c(C)c43)o2)cc1 (stereo not drawn) | -13.2 | -30.9 | 13.7 | -7.2 | -12.2
CC1CCCN(CCC(=O)Nc2ccccc2F)C1 (stereo not drawn) | nt | nt | 9.4 | nt | -16.0
CCCNC(=S)N(Cc1cc2cc(C)c(C)cc2[nH]c1=O)CC1CCCO1 (stereo not drawn) | nt | nt | 7.2 | nt | -6.3
COc1cc(OC)c(OC)cc1CN1CCCC(C(=O)c2sccc2C)C1 (stereo not drawn) | -9.8 | 10.9 | 2.7 | nt | 9.6
Cn1c(SCC#N)nnc1-c1ccc(Br)cc1 | nt | nt | 1.2 | nt | -13.1
CC1=C(C(=O)OCc2ccccc2)C(c2cccs2)N2C(=O)CCSC2=N1 (stereo not drawn) | -21.3 | 60.6* | 5.2 | 2.0 | -21.2
O=C(Cn1c(=O)n(-c2ccccc2)c(=O)n1CC(=O)N1CCCCC1)N1CCCCC1 | -27.5 | 50.2* | 7.2 | -4.9 | 5.8
Nc1nonc1-n1nnc(C(=O)O)c1-c1cccs1 | -2.0 | -14.4 | 10.3 | 10.1* | 20.1
CCCOC(=O)C(C)n1c(-c2ccccc2)nc2ccccc2c1=O (stereo not drawn) | 9.3 | -0.2 | 20.5 | 0.3 | 61.5*
CC1(C)CC(=O)C(C=Nc2ccc(Cl)cn2)=C(O)C1 | 53.1* | -6.4 | 10.7 | 1.7 | 16.0
O=C(COC(=O)CCc1ccccc1)NC12CC3CC(CC(C3)C1)C2 | -8.8 | 50.1* | 0.7 | 0.6 | -35.0
NC1=N[C@@H](c2ccc(Cl)cc2)N(c2ccc(S(N)(=O)=O)cc2)C(N)=N1 | nt | nt | 46.9* | nt | -0.3
SMILES | Furin inhibitor | Calpain2 inh | PGE2 EP2 inh | HMGR II inh | EP2 modulator
O=C(O)CNC(=O)c1cc(=O)[nH]c(=O)[nH]1 | nt | nt | 8.9 | nt | -21.5
Nc1nc2c(C(=O)NCc3cccs3)nnn2c2cccc(Cl)c12 | nt | nt | 48.9* | nt | 1.4
CS(=O)(=O)N(CC(=O)NCc1ccccn1)c1cccc(F)c1 | nt | nt | 8.0 | nt | 4.0
C=C(C)CSc1nc2c(c(=O)n(C)c(=O)n2C)n1Cc1ccc(Cl)cc1 | nt | nt | 7.2 | nt | 61.2*
COCCn1c(C)cc(C(=O)COc2ccc(C)nc2[N+](=O)[O-])c1C | -19.6 | -24.2 | 7.9 | 13.2* | -30.4
C(=N\n1c2ccccc2c2ccccc21)/c1ccccc1 | -14.1 | 2.2 | 3.3 | -1.4 | 43.0
Cc1cc(NC(=O)c2cnn3c(C(F)(F)F)cc(-c4ccccc4)nc23)no1 | 0.8 | -43.1 | 51.0* | -1.7 | -54.9
CCC(=O)N(Cc1ccccc1)Cc1cc2cc(OC)ccc2[nH]c1=O | nt | nt | 1.9 | nt | 6.0
COc1ccc(/C=C/C(=O)c2cc(O)ccc2O)cc1 | nt | nt | 49.8* | nt | -48.5
O=C1COc2nc3ccccc3cc2CN1C1CCC1 | nt | nt | 3.8 | nt | 26.2
COc1cc(C(=O)Nc2ccc(S(=O)(=O)NC(C)(C)C)cc2)cc(OC)c1OC | -9.3 | 13.5 | 9.7 | -13.3 | -69.0
Cc1cc(C)c2cc(CN(CC3CCCO3)C(=S)Nc3ccc(F)cc3)c(=O)[nH]c2c1 (stereo not drawn) | nt | nt | 8.0 | nt | 2.4
